“And” between values parts separate entries of the source, which are not always exact repeats. Equal values may be shown once. In all, about 230,000 compounds went through this assay and about 1,500 (0.65%) were called active. Inconclusive results (about 3%) are left out. The sample holds actives, similar compounds and a random draw of the others, so the mix is not that of the screen. Calls follow the shape of the dose curve; as a rule, active = well fitted inhibition curve with a large enough effect; inconclusive = small, poorly fitted or top-dose-only effect; inactive = no such curve, though single readings can be large or run the other way. The source holds several records for some structures; these can differ, active in one and inactive in another.
% is scaled to controls: 0 for no effect and ±100 for the full control effect; potency is read from the fitted curve at half-maximal effect.

In the assay the target is Lethal(3)malignant brain tumor-like protein 1 (Homo sapiens) (UniProt Q9Y468). The experiment in a line: qHTS Assay for the Inhibitors of L3MBTL1. Also: nearly all actives have a fitted effect of over 60% in size. The settings on record: AlphaScreen L3MBTL1–H3K9me1 peptide binding; series mostly up to 57.1 µM; activity, negative = inhibition: at the top concentration. The source says: The histone code is comprised of many post-translational modifications that occur mainly in histone tail peptides. The identity and location of these marks are read by a variety of histone binding proteins that are emerging as important regulators of cellular differentiation and development and are increasingly being implicated in numerous disease states. Small molecule probes that disrupt the interaction between histone binding proteins and chromatin would enable a systematic chemical biology study of proteins that read the histone code and could potentially reveal new targets for drug discovery. However, no such small molecules are known. This dearth of quality molecular probes can largely be attributed to the novelty of the target class and the lack of screening assays. This proposal details the development of the first high-throughput screening assay for the discovery of inhibitors of methyl-lysine binding proteins and how it can be be used to initiate a full-scale discovery effort for antagonists of histone binding proteins. Specifically, this work focuses on an AlphaScreen(tm)-based HTS assay for Malignant Brain Tumor (MBT) domain-containing proteins, which bind to the lower methylation states of lysine residues present in histone tail peptides.
Chain of Lethal(3)malignant brain tumor-like protein 1 (Homo sapiens) (Q9Y468 whole entry, looked up): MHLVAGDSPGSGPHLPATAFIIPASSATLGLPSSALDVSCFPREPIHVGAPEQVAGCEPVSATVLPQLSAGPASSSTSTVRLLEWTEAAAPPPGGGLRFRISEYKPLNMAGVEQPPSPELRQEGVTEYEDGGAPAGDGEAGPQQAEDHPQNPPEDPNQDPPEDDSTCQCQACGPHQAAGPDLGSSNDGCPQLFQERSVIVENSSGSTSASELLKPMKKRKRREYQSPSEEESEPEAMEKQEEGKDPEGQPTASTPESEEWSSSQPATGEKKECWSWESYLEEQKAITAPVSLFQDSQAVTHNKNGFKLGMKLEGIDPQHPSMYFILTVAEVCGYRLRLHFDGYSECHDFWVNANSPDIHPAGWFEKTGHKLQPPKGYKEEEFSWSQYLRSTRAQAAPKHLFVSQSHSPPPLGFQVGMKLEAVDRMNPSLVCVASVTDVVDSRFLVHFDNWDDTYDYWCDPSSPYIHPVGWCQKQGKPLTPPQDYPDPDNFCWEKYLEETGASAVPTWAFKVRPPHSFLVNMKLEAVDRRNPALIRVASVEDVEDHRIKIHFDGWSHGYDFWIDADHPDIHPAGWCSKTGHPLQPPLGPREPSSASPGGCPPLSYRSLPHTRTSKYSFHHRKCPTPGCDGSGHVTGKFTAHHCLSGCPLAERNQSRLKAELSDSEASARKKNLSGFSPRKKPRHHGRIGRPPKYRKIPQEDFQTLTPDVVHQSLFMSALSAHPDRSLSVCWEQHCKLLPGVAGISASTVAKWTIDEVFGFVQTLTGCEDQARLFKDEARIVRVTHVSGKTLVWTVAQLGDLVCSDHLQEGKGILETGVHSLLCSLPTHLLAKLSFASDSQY
To each well, 2 uL of L3MBTL1 protein (final 50 nM) and 1 uL biotinylated histone peptide monomethylated at Lys9 [b-AHA-H3(1-15)K9me1] (final 75 nM) was added using a nanoliter dispenser. Formation of a protein-peptide complex proceeded at room temperature for 30 min. A Kalypsys pin-tool was employed to transfer 23 nL of library compound solution in DMSO to each well. Cefsulodin, found in a pilot screen of the LOPAC library to be a weak inhibitor of L3MBTL1 binding, was used as an intraplate control with a 16-point titration in duplicate. Following a 30 min incubation of the protein-peptide complex with compounds at room temperature, a mixture of 40 ug/mL each streptavidin-coated donor and nickel chelate acceptor AlphaScreen beads (final 10 ug/mL) was added in a 1 uL dispense for a final volume of 4 uL. Plates were incubated, protected from the light for 30 min at room temperature. Microplates were then be read on an EnVision multilabel plate reader using the 1,536 plate HTS AlphaScreen aperture (excitation time 80 ms, measurement time 240 ms).
For the compound `O=C(Nc1nnc(SCc2ccccc2)s1)c1ccco1`, the “activity, negative = inhibition” value is -1.74% (inactive).
Take `c1ccc(CSc2nnc(-c3ccco3)c(-c3ccco3)n2)cc1`: the Potency is 7.94 µM (active).
For the compound `CCN(CC)S(=O)(=O)c1ccc(N2CCOCC2)c(NC(=O)C(C)Oc2ccc(F)cc2)c1` (configuration not stated), the “activity, negative = inhibition” value was -4.04% (inactive).
On the same count and under the same terms, the same measure for `COc1ccc(C(=O)COC(=O)C(O)c2ccccc2)c(OC)c1` (configuration not stated): -0.868% (inactive).
For `COC(=O)[C@]1(Cc2ccccc2)N[C@H](CN(C)S(=O)(=O)c2ccc(OC(F)(F)F)cc2)[C@@H]2C(=O)N(C)C(=O)[C@@H]21`, the “activity, negative = inhibition” value was -0.744% (inactive).
On the same count and under the same terms, the same measure for `CCOc1ccc(S(=O)(=O)Nc2cccc(C(=O)NCC3(N4CCCCC4)CCCCC3)c2)cc1`: -7.83% (inactive).
Take `Cc1ccnc(SCC(=O)Nc2cccc(S(=O)(=O)N3CCOCC3)c2)n1`: the “activity, negative = inhibition” value is -1.74% (inactive).
On the same count and under the same terms, the same measure for `CC(C)Oc1ccc(S(=O)(=O)N2CCOCC2)cc1NC(=O)C1CCCC1`: -1.04% (inactive).
Same read-out and setting: the same measure for `CC(C)N(C(=O)CSc1nnc(NC2CC2)s1)c1ccccc1`: 2.8% (inactive).
For the compound `Cc1ccc(C)n1C(Cc1ccccc1)C(=O)O` (configuration not stated), the Potency is 5.62 µM (active).
Turning to `Cn1ccc(=Nc2ccc(NC(=O)c3ccc(N=c4ccn(C)c5ccc([N+](=O)[O-])cc45)cc3)cc2)cc1`, the Potency was 25.1 µM (active).
Turning to `CCC(C)N(C(=O)CSc1nnnn1-c1ccccc1OC)C1CCS(=O)(=O)C1` (configuration not stated), the “activity, negative = inhibition” value is -0.112% (inactive).
Same read-out and setting: the same measure for `Cc1sc2ncnc(N3CCC(C(=O)NNC(=O)c4ccc(F)cc4)CC3)c2c1C`: 4.79% (inactive).
In the case of `Oc1ccc2ccccc2c1C=Nc1ccccc1`, the “activity, negative = inhibition” value was -9% (inactive).
Take `CC(Sc1ccccc1F)C(=O)Nc1cccc(S(=O)(=O)N2CCOCC2)c1` (configuration not stated): the “activity, negative = inhibition” value is 4.02% (inactive).
Still for that read-out and setting: next, `COc1ccccc1C(CNC(=O)c1cccc(NS(=O)(=O)c2ccc(Br)cc2)c1)N(C)C` (configuration not stated): 5.64% (inactive).
In the case of `Cc1occc1-c1nnc(SCC(=O)NC2(C#N)CCCC2)n1C`, the “activity, negative = inhibition” value was -3.03% (inactive).
Consider `CCOc1ccccc1/C=c1\sc2nc(-c3ccco3)nn2c1=O`, for which the Potency is 15.8 µM (active).
For the compound `O=C1N/C(=C/c2cccs2)C(=O)N1Cc1ccc(F)cc1`, the “activity, negative = inhibition” value is 7.41% (inactive).
In the case of `CCOc1ccc(-n2c(O)c(/C=N/Nc3nnc(C)c(=O)[nH]3)c3ccccc3c2=O)cc1`, the “activity, negative = inhibition” value is -28% (inactive).
On to `NC(=O)c1ccc(Nc2ccc3nonc3c2[N+](=O)[O-])cc1`, for which the “activity, negative = inhibition” value is 2.69% (inactive).
Take `COC(=O)c1ccc2ccccc2c1OC1OC(CO)C(O)C(O)C1NC(C)=O` (configuration not stated): the “activity, negative = inhibition” value is 4.66% (inactive).
Still for that read-out and setting: next, `Cc1occc1C(=O)Nc1cccc(S(=O)(=O)N2CCOCC2)c1`: -5.85% (inactive); `O=C(NNS(=O)(=O)c1ccc(F)cc1)c1ccc([N+](=O)[O-])cc1Cl`: 1.2% (inactive).
Same read-out and setting: next, `CCN(CC(=O)Nc1ccccc1C(F)(F)F)C(=O)C1CCN(C(=O)Nc2ccccc2)CC1`: -3.3% (inactive).
Turning to `COc1cccc2c(C)c(C(=O)O)[nH]c12`, the Potency is 25.1 µM (active).
In the case of `Cc1nc2sc(C(c3ccco3)N3CCOCC3)c(O)n2n1` (configuration not stated), the “activity, negative = inhibition” value is -0.458% (inactive).
On the same count and under the same terms, the same measure for `Cc1ccccc1NC(=O)CSC(=O)c1ccccc1`: -7.88% (inactive).
For `Oc1ccc2ccccc2c1N=Nc1nccs1`, the Potency was 3.98 µM (active).
In the case of `O=C(CN1CCN(c2ccccc2O)CC1)NC(=O)NCc1ccccc1`, the “activity, negative = inhibition” value was -7.24% (inactive).
Take `C=CCOc1cccc(C2NC(=O)c3ccccc3O2)c1` (configuration not stated): the “activity, negative = inhibition” value is 0.914% (inactive).
Consider `O=C1N/C(=C/c2cccn2-c2ccccc2)C(=O)N1c1cccc(Cl)c1`, for which the “activity, negative = inhibition” value is 6.45% (inactive).
As for `Clc1cccc(CN2COc3c(cc(Cl)c4cccnc34)C2)c1`, the “activity, negative = inhibition” value is -15.3% (inactive).
Same read-out and setting: the same measure for `CC1CCCCC1NCC(=O)Nc1ccccc1C(=O)Nc1ccccc1` (configuration not stated): 11.2% (inactive); for `Cc1cc(C)cc(NS(=O)(=O)Cc2ccccc2)c1`: 0.725% (inactive); for `CN(C)c1ccc(-n2cccc2/C=C2/SC(=Nc3ccc(F)cc3)NC2=O)cc1`: -2.95% (inactive).
For the compound `CCCCn1c(N)c(N(CC(C)C)C(=O)CN(C)S(=O)(=O)c2ccc(F)cc2)c(=O)[nH]c1=O`, the “activity, negative = inhibition” value is 5.09% (inactive).
Same read-out and setting: next, `CCN(CC(=O)NCc1ccc(F)cc1)S(=O)(=O)c1ccc(Cl)s1`: 11.7% (inactive); `O=c1[nH]c(SCc2ccccc2)nnc1-c1ccccc1`: 47.2% (inactive); `O=C(Nc1ccc(NC(=O)c2cccs2)cn1)c1ccco1`: -4.02% (inactive).
Same read-out and setting: next, `Cc1ccc2c(c1)C1CN(C)CCC1N2S(=O)(=O)c1cccc(F)c1` (configuration not stated): -0.876% (inactive); `O=C(c1ccc(F)cc1)N1CCC(C(=O)N2CCN(S(=O)(=O)c3ccccc3Br)CC2)CC1`: 9.56% (inactive).
`O=C(NCC#CCSc1nnc(-c2cccc3ccccc23)o1)c1cccs1`: the Potency entry is “inactive and 10 µM (active)”.
`O=C(COC(=O)c1ccc(F)cc1F)Nc1ncccn1`: the Potency was 20 µM (active).
As to `COc1ccc(/C=N/Nc2nc3ccccc3c(=O)[nH]2)cc1`, the “activity, negative = inhibition” value is 4.78% (inactive).
For the compound `CC(C#N)(NC(=O)CN1CCN(S(=O)(=O)c2cc(C(F)(F)F)ccc2Cl)CC1)C1CC1` (configuration not stated), the “activity, negative = inhibition” value was 12.2% (inactive).
Take `Cc1nc2ccccc2nc1N/N=C/c1ccc(O)cc1O`: the Potency was 14.1 µM (active).
For the compound `CC1CCCN(C(=O)c2cc(-c3ccco3)nc3ccccc23)C1` (configuration not stated), the “activity, negative = inhibition” value was -0.376% (inactive).
`Cc1cc(C(=O)N/N=C/c2cc([N+](=O)[O-])cc(C)c2O)n[nH]1`: the Potency was 22.4 µM (active).
Turning to `O=C(CC1N=C2c3ccccc3N=C(SCc3ccccc3Cl)N2C1=O)NCc1ccco1` (configuration not stated), the “activity, negative = inhibition” value was -7.4% (inactive).
`CN(C)C(=O)CCc1ccc2c3c([nH]c2c1)[C@]1(C)[C@@H](C(=O)N2CCCCC2)C[C@H](CC(=O)NCCC2=CCCCC2)C(=O)N1CC3`: the “activity, negative = inhibition” value is -2.71% (inactive).
Same read-out and setting: next, `COc1ccc(CCNC(=O)COC(=O)c2cnc(Cl)c(Cl)c2)cc1`: -1.86% (inactive).

For the origin of these results see PubChem BioAssay AID485360 (National Center for Advancing Translational Sciences (NCATS), 2010).
